The text below walks through data of PubChem BioAssay (NCI).

Compounds without any hit were thinned out: in the full panel of roughly 79,000, 15% have a hit. A number with no mark means an inactive call. Activity calls are given as the source filed them. Cut-off read from the data, not from the text of the source: active = growth inhibition above about 70%; inactive = the rest.

A short description of test [1]: NCI Yeast Anticancer Drug Screen. Data for the rad50 strain (AID 155).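 Note: 0% = growth of vehicle-only cultures of the same strain.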 The following applies: S. cerevisiae rad50 strain growth inhibition, hits give high values. An outline of the steps: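 DNA repair mutant yeast, compound exposure, growth read-out; inhibition is taken relative to vehicle.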
The nature of test [2]: NCI Yeast Anticancer Drug Screen. Data for the mec2-1 strain (AID 157). The following applies: S. cerevisiae mec2-1 strain, hits give high values. Put shortly: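 Vehicle-treated cultures served as reference for growth inhibition of compound-exposed mec2-1 yeast.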
A short description of test [3]: NCI Yeast Anticancer Drug Screen. Data for the sgs1 mgt1 strain (AID 161).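 Note: 0% = growth of cultures given vehicle only.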 The following applies: S. cerevisiae sgs1 mgt1 strain, hits give high values. An outline of the steps: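 Genetically altered yeast, compound exposure, growth inhibition relative to vehicle.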
The nature of test [4]: NCI Yeast Anticancer Drug Screen. Data for the cln2 rad14 strain (AID 165).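 Note: 0% = growth equal to vehicle treated cultures.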 The following applies: S. cerevisiae cln2 rad14 strain, hits give high values. An outline of the steps: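 Each compound was tested on cln2 rad14 yeast. Inhibition of growth was calculated against vehicle-exposed controls.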
Test [5] in a line: NCI Yeast Anticancer Drug Screen. Data for the bub3 strain (AID 167). The following applies: S. cerevisiae bub3 mutant strain, hits give high values. An outline of the steps: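 In this screen, a yeast mutant lacking normal mitotic checkpoint function is challenged with compound. Relative growth versus vehicle gives the inhibition value.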
Test [6] in a line: NCI Yeast Anticancer Drug Screen. Data for the mlh1 rad18 strain (AID 175). The following applies: S. cerevisiae mlh1 rad18 strain growth inhibition, hits give high values. Put shortly:
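Vehicle-treated cultures served as the reference for growth inhibition in a yeast strain carrying DNA damage repair alterations exposed to each compound.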

Setting [7] is: at 5.0 µM (retest, dose inferred, filed as 0.5).
The mark [8] stands for this setting: at 50.0 µM (retest, dose inferred, filed as 5.0).

For `[C-]#[N+]C(C)(c1ccccc1)c1ccccc1`, the growth inhibition in test [1] (setting [7]) was -117%; in test [1] (setting [8]), 70% (active); in test [1] (at 50.0 µM), 95.5% (active); in test [2] (setting [7]), -34%; in test [2] (setting [8]), 47%; in test [2] (at 50.0 µM), 93.2% (active). Moreover, the growth inhibition in test [3] (setting [7]) is -48%; in test [3] (setting [8]) it was 79% (active); in test [3] (at 50.0 µM), 95.5% (active); in test [4] (setting [7]), -59%; in test [4] (setting [8]), 47%; in test [4] (at 50.0 µM), 90.1% (active). The growth inhibition in test [5] (setting [7]) was -45%; in test [5] (setting [8]), 80% (active); in test [5] (at 50.0 µM), 94.2% (active); in test [6] (setting [7]), -101%; in test [6] (setting [8]), 76% (active); in test [6] (at 50.0 µM) it was 94.4% (active).

For the compound `CCCCCCCCCCCCNc1ccccn1`, the growth inhibition is -3% in test [1] (setting [7]); 98% (active) in test [1] (setting [8]); 18.4% in test [1] (at 50.0 µM); 25% in test [2] (setting [7]); 99% (active) in test [2] (setting [8]); 21.2% in test [2] (at 50.0 µM). The growth inhibition in test [3] (setting [7]) is 42%; in test [3] (setting [8]), 99% (active); in test [3] (at 50.0 µM), 69.8%; in test [4] (setting [7]), 6%; in test [4] (setting [8]) it was 99% (active); in test [4] (at 50.0 µM), 56%. In addition, the growth inhibition in test [5] (setting [7]) was 29%; in test [5] (setting [8]), 99% (active); in test [5] (at 50.0 µM) it was 48%; in test [6] (setting [7]) it was 37%; in test [6] (setting [8]), 99% (active); in test [6] (at 50.0 µM), 80.8% (active).

For `Cc1ccc(O)c(N=Nc2ccc(Cl)cc2)c1`, the growth inhibition in test [1] (setting [7]) was 0%; in test [1] (setting [8]), 2%; in test [1] (at 50.0 µM), -3.95%; in test [2] (setting [7]), 4%; in test [2] (setting [8]) it was -2%; in test [2] (at 50.0 µM), -1.95%. Also, the growth inhibition in test [3] (setting [7]) was -3%; in test [3] (setting [8]) it was 17%; in test [3] (at 50.0 µM), -20.8%; in test [4] (setting [7]), 1%; in test [4] (setting [8]), -8%; in test [4] (at 50.0 µM) it was 7.2%. Also, the growth inhibition in test [5] (setting [7]) is 1%; in test [5] (setting [8]) it was -8%; in test [5] (at 50.0 µM) it was 4.4%; in test [6] (setting [7]) it was -3%; in test [6] (setting [8]) it was -1%; in test [6] (at 50.0 µM), -23.2%.

For `CC(/C=C1\C(=O)N(C)C(CC(C)C(Cl)(Cl)Cl)C(=O)N1C)C(Cl)(Cl)Cl` (stereo not given), the growth inhibition in test [1] (setting [7]) is 6%; in test [1] (setting [8]), 78% (active); in test [1] (at 50.0 µM), 62.8%; in test [2] (setting [7]) it was 7%; in test [2] (setting [8]), 74% (active); in test [2] (at 50.0 µM), 30.8%. The growth inhibition in test [3] (setting [7]) is 4%; in test [3] (setting [8]), 76% (active); in test [3] (at 50.0 µM), 57.7%; in test [4] (setting [7]), 25%; in test [4] (setting [8]), 74% (active); in test [4] (at 50.0 µM), 38.5%. In addition, the growth inhibition in test [5] (setting [7]) was 28%; in test [5] (setting [8]) it was 79% (active); in test [5] (at 50.0 µM) it was 36.2%; in test [6] (setting [7]) it was 13%; in test [6] (setting [8]) it was 79% (active); in test [6] (at 50.0 µM) it was 70.7% (active).

Regarding `CC(C)(C)C(=O)CC(Cc1nccc2ccccc12)c1ccco1` (stereo not given), the growth inhibition is -3% in test [1] (setting [7]); 94% (active) in test [1] (setting [8]); 98.7% (active) in test [1] (at 50.0 µM); -5% in test [2] (setting [7]); 96% (active) in test [2] (setting [8]); 99.2% (active) in test [2] (at 50.0 µM). Moreover, the growth inhibition in test [3] (setting [7]) was -3%; in test [3] (setting [8]), 97% (active); in test [3] (at 50.0 µM), 98.7% (active); in test [4] (setting [7]), 2%; in test [4] (setting [8]) it was 94% (active); in test [4] (at 50.0 µM), 98% (active). Also, the growth inhibition in test [5] (setting [7]) is -1%; in test [5] (setting [8]) it was 94% (active); in test [5] (at 50.0 µM) it was 99.2% (active); in test [6] (setting [7]) it was -8%; in test [6] (setting [8]), 97% (active); in test [6] (at 50.0 µM), 98.9% (active).

`O=C1/C(=C/c2cccc(F)c2)CCCc2ccccc21`: the growth inhibition in test [1] (setting [7]) was 3%; in test [1] (setting [8]), 50%; in test [1] (at 50.0 µM), 70% (active); in test [2] (setting [7]), 4%; in test [2] (setting [8]), 36%; in test [2] (at 50.0 µM), 37.2%. Besides, the growth inhibition in test [3] (setting [7]) is 13%; in test [3] (setting [8]) it was 67%; in test [3] (at 50.0 µM), 82.5% (active); in test [4] (setting [7]), -14%; in test [4] (setting [8]) it was 14%; in test [4] (at 50.0 µM), 12.3%. Moreover, the growth inhibition was 14% in test [5] (setting [7]); 81% (active) in test [5] (setting [8]); 75.5% (active) in test [5] (at 50.0 µM); 2% in test [6] (setting [7]); 75% (active) in test [6] (setting [8]); 72.7% (active) in test [6] (at 50.0 µM).

As for `N#C/C(=C\c1cccnc1)c1csc2ccccc12`, the growth inhibition in test [1] (setting [7]) is 2%; in test [1] (setting [8]), 86% (active); in test [1] (at 50.0 µM), 95.3% (active); in test [2] (setting [7]), 8%; in test [2] (setting [8]), 91% (active); in test [2] (at 50.0 µM) it was 88.8% (active). Besides, the growth inhibition is 2% in test [3] (setting [7]); 85% (active) in test [3] (setting [8]); 75.2% (active) in test [3] (at 50.0 µM); 1% in test [4] (setting [7]); 83% (active) in test [4] (setting [8]); 73% (active) in test [4] (at 50.0 µM). Moreover, the growth inhibition in test [5] (setting [7]) is 1%; in test [5] (setting [8]), 83% (active); in test [5] (at 50.0 µM), 94.2% (active); in test [6] (setting [7]), -5%; in test [6] (setting [8]), 88% (active); in test [6] (at 50.0 µM), 94.4% (active).

With `Cc1ccc(N=Nc2sc(N)nc2C)cc1C`, the growth inhibition is -154% in test [1] (setting [7]); -57% in test [1] (setting [8]); 64% in test [1] (at 50.0 µM); -51% in test [2] (setting [7]); -30% in test [2] (setting [8]); 35.8% in test [2] (at 50.0 µM). In addition, the growth inhibition in test [3] (setting [7]) was -65%; in test [3] (setting [8]) it was -45%; in test [3] (at 50.0 µM) it was 14.1%; in test [4] (setting [7]), -58%; in test [4] (setting [8]), -47%; in test [4] (at 50.0 µM), 30.1%. Moreover, the growth inhibition in test [5] (setting [7]) is -62%; in test [5] (setting [8]), -12%; in test [5] (at 50.0 µM) it was 87.9% (active); in test [6] (setting [7]) it was -125%; in test [6] (setting [8]), -52%; in test [6] (at 50.0 µM), 85.4% (active).

Regarding `NNC(=S)N/N=C(/C(=O)Nc1ccc(Cl)c(Cl)c1)C(C1OC(=O)c2ccccc21)[N+](=O)[O-]` (stereo not given), the growth inhibition in test [1] (setting [7]) is 27%; in test [1] (setting [8]), 44%; in test [1] (at 50.0 µM), 26.6%; in test [2] (setting [7]), 20%; in test [2] (setting [8]) it was 39%; in test [2] (at 50.0 µM) it was 4.45%. Moreover, the growth inhibition in test [3] (setting [7]) was 9%; in test [3] (setting [8]), 59%; in test [3] (at 50.0 µM), 34.4%; in test [4] (setting [7]), 31%; in test [4] (setting [8]), 48%; in test [4] (at 50.0 µM), 23.4%. Moreover, the growth inhibition in test [5] (setting [7]) was 28%; in test [5] (setting [8]), 62%; in test [5] (at 50.0 µM) it was 32.5%; in test [6] (setting [7]), 20%; in test [6] (setting [8]), 44%; in test [6] (at 50.0 µM), 29.8%.

On to `CN(c1ccc(C(N)=O)cc1)c1c(O)c2ccccc2[nH]c1=O`, for which the growth inhibition in test [1] (setting [7]) was 1%; in test [1] (setting [8]) it was 58%; in test [1] (at 50.0 µM), -27.9%; in test [2] (setting [7]) it was -1%; in test [2] (setting [8]), 48%; in test [2] (at 50.0 µM) it was 6.8%. Also, the growth inhibition in test [3] (setting [7]) was 1%; in test [3] (setting [8]), 51%; in test [3] (at 50.0 µM), 14.6%; in test [4] (setting [7]), 4%; in test [4] (setting [8]), 42%; in test [4] (at 50.0 µM) it was 24.9%. Also, the growth inhibition is -4% in test [5] (setting [7]); 46% in test [5] (setting [8]); 23.5% in test [5] (at 50.0 µM); 0% in test [6] (setting [7]); 63% in test [6] (setting [8]); 15.5% in test [6] (at 50.0 µM).
